MBNL1 CUG block = blocks human MBNL1 binding to CUG repeat RNA | actives 0.036% (n = 280,000) | Q9NR56 | TR-FRET MBNL1-His/biotin-(CUG)12 binding, 665/545 ratio | Potency, µM (highest dose often 57.5 µM), without a hit: at the highest dose activity change, negative = inhibition, hits mostly inhibitors; active = well fitted inhibition curve with a large enough effect in the signal ratio, with a control signal flat, not every such curve was filed as active; inconclusive = small, poorly fitted or top-dose-only effect, or effect the other way, or a change in a side signal; inactive = no such curve, though single readings can be large or run the other way; the % refers to the signal ratio; also: potency is read from the fitted curve at half-maximal effect
Target sequence (Q9NR56 whole entry, looked up): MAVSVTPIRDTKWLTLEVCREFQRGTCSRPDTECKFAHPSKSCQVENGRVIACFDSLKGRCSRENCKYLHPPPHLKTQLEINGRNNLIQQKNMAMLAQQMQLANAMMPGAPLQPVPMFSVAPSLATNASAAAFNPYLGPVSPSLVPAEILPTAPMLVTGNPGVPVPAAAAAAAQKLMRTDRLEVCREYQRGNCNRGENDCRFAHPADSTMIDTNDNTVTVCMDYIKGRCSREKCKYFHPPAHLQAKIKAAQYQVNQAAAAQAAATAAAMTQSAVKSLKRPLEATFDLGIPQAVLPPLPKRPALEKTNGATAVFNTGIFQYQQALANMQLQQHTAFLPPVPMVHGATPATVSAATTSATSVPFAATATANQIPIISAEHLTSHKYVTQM
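Compounds (final 92 nM to 58 uM) are added to His-tagged MBNL1 and biotin-(CUG)12, then terbium anti-His antibody and streptavidin-XL665 (5 nM final). After 60 min at room temperature, the 665/545 nm ratio is read.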
Six1-Eya2 blk = Six1/Eya2 interaction inhibition. AlphaScreen GST-Six1/His-Eya2 binding, biochemical; hits give low values. Q15475+O00167. activity change, % (concentration not given with the values). AID 651725. actives 0.56% (n = 360,000)
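AlphaScreen with GST-Six1 and His-Eya2 (5X mix: 250 nM and 500 nM), glutathione donor and nickel acceptor beads; buffer 50 mM Tris pH 8.0, 300 mM NaCl, 1 mM TCEP; 1 h at 37 C in the dark.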
CtBP-E1A inh = inhibitors of CtBP/E1A interaction. AlphaScreen GST-E1A/His-CtBP binding, 1536-well; hits give low values. activity change, % (test concentration not listed). actives 0.49% (n = 340,000). AID 651724
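AlphaScreen with 125 nM GST-E1A and 125 nM His-CtBP (5X stocks) in Tris pH 8.0, 300 mM NaCl, BSA, Tween 20, TCEP. Compounds preincubated 2 h at 37 deg C, then glutathione donor/nickel acceptor beads added for 1 h at 37 deg C in dark.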
PKM2 act = activators of human pyruvate kinase M2 | P14618 | actives 0.34% (n = 260,000) | AID 1631 | purified PKM2, Kinase-Glo ATP luminescence, activation; response scale: 0% is enzyme alone, no compound | Potency, µM (series often up to 57.5 µM), inactives show top-dose activation, actives largely listed as activators; active = well fitted activation curve with a large enough effect; inconclusive = small, poorly fitted or top-dose-only effect; inactive = no such curve, though single readings can be large or run the other way; also: potency is read from the fitted curve at half-maximal effect; nearly all actives have a fitted effect of over 55% in size
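ATP formation by purified human PK-M2, quantified via coupled luciferase luminescence after 1 h at room temperature with 0.1 mM ADP and 0.5 mM PEP final.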
Numbers without * were called inactive; ? = inconclusive; · = no result shown; [ ] = remark or other dose. A selection: hits, their analogues and other compounds. The true share with any hit is near 0.93%. Rule as the data show it, unless noted: active = activity change below about -65%; inconclusive = mostly about -30% to -63%; inactive = weaker than that. % is scaled to controls: 0 for no effect and ±100 for the full control effect.

SMILES	MBNL1 CUG block	Six1-Eya2 blk	CtBP-E1A inh	PKM2 act
Cc1cc(C)c2nc(C)cc(N/N=C/c3ccc(O)cc3)c2c1	?	?	-86*	0%
Cc1cc(C)c(S(=O)(=O)N2CCOC2CNC(=O)C(=O)NCCCn2ccnc2)c(C)c1 (configuration not stated)	-1%	-70*	?	-3%
COc1ccccc1OCC(=O)Nc1ccc(C(=O)Nc2ccccc2C(=O)O)cc1	·	?	2	·
O=C(N/N=C/c1cc([N+](=O)[O-])ccc1O)c1ccncc1	·	-90*	·	-9%
COc1ccc(C2c3c(ncn(CCN4CCOCC4)c3=N)Oc3ccc4ccccc4c32)cc1OC (configuration not stated)	6%	5	-12	20µM*
COc1ccc(C(CCNCc2ccc(N(C)C)cc2)c2ccccc2OC)cc1 (configuration not stated)	3%	-74*	-75*	·
Cn1ncc(SCc2ccccc2)c(Cl)c1=O	15%	5	-1	18µM*
Cc1ccc2cc(CN(Cc3ccco3)C(=O)NCc3ccccc3)c(=O)[nH]c2c1C	-10%	-15	-2	-3%
O=C(Nc1nc(-c2ccccn2)cs1)c1cc(Cl)ccc1[N+](=O)[O-]	?	-91*	?	-5%
O=C(N/N=C/c1cc(Br)ccc1OC(=O)c1ccc(Br)cc1)c1ccncc1	14%	-79*	-91*	·
CCOC(=O)c1[nH]c(=O)[nH]c1CSc1nc(C)cc(C)n1	-9%	-6	-3	-7%
Cc1cc(N2CCN(S(=O)(=O)c3ccc4c(c3)OCCO4)CC2)n2ncnc2n1	0%	-1	0	25µM*
COC(=O)C[C@H]1c2ccccc2C2=C(C[C@@H](C)[C@H]3C(=O)NC(=O)[C@@H]23)N1C(=O)OC	·	·	·	-4%[11.5 µM]
CC(C)(C)c1ccc(C(=O)c2c[nH]c(C(=O)O)c2)cc1	-8%	1	5	32µM*
C(=N\Nc1nncc2ccccc12)/c1ccccn1	?	-75*	-95*	-30%
O=C(O)c1cc(Nc2cc(Cl)c3nonc3c2[N+](=O)[O-])ccc1O	?	-79*	·	·
Cc1csc(SCC(=O)N2CCN(S(=O)(=O)c3ccccc3)CC2)n1	2%	18	-3	32µM*
C=CCn1c(CNc2ccccc2)nnc1SCC(=O)N/N=C/c1ccc(O)cc1O	2%	-88*	-81*	-1%
O=C(O)c1cccc(Cn2c(Cl)c(/C=N/NC(=O)c3ccc(O)cc3)sc2=O)c1	?	?	-67*	0%
CCCCn1nnnc1C(c1ccccc1)N1CCN(c2cccc(C)c2C)CC1 (configuration not stated)	·	1	4	·
COC(=O)c1ccc(C(NC(=O)OCc2ccccc2)/C(F)=C/[C@@H](C)C(=O)Nc2ccc(OC)cc2)cc1 (some centres not stated)	·	·	·	-8%
CN(CC(=O)Nc1ccc(Cl)c(C(F)(F)F)c1)C(=O)COc1cccc2cccnc12	·	13	-22	·
O=C(Cc1ccccc1)N/N=C/c1ccc(OC(=O)/C=C\c2ccco2)cc1	6%	?	-65*	11%
CN(C)S(=O)(=O)c1ccc(C(=O)NCc2cccs2)cc1	-11%	-2	0	6.3µM*
CCOc1cccc(-c2cnc3cccnn23)c1	·	9	14	·
SMILES	MBNL1 CUG block	Six1-Eya2 blk	CtBP-E1A inh	PKM2 act
Cc1ccc(-c2csc3nc4c5ccccc5c(NCCCN5CCOCC5)nn4c(=O)c23)cc1	16%	·	·	1%
COc1cc2c(cc1OC)-c1cc(Nc3ccc(N(C)C)cc3)nc(=O)n1CC2	·	-69*	-69*	17%
O=C(CCCc1nc2ccccc2s1)N1CCN(S(=O)(=O)c2cccs2)CC1	-3%	0	-1	4.5µM*
N#C/C(=C\c1cccc(Cl)c1)C(=O)c1ccccc1	-8%	1	·	20µM*
Nc1ccc(S(=O)(=O)c2ccc(N)c(N)c2)cc1	-12%	-5	-3	28µM*
C=CCNC(=O)Nc1ccc2nc(C)sc2c1	32µM*	-10	-19	-7%
O=C(N/N=C/c1ccccc1O)C(=O)Nc1ccccn1	15%	-88*	·	-4%
Cc1cc(C)c(S(=O)(=O)/N=C2\C=C(Nc3ccc(C(=O)O)cc3)C(=O)c3ccccc32)c(C)c1	?	?	-72*	-15%
Cc1nc2ncccn2c1-c1csc(Nc2cccc(C(=O)O)c2)n1	?	?	-29	·
CCCCNC(=O)c1ccc2nc(CC)c(N(C)Cc3cccs3)n2c1	·	-5	-1	·
CCN1C(=O)c2cccc3c(S(=O)(=O)Nc4ncccc4C)ccc1c23	?	5	17	11µM*
CC1(C(=O)Nc2cccc(OC(F)(F)F)c2)Cc2c(-c3cccc(C(N)=O)c3)ccnc2O1 (configuration not stated)	·	0	0	·
COCCNC(=O)/C(C#N)=C/c1c(N2CCN(C)CC2)nc2c(C)cccn2c1=O	?	-2	-76*	·
O=C1/C(=C/C=C/c2ccco2)SC(=S)N1c1ccc(O)cc1	11%	?	?	15%
COc1cc(C(Nc2ccccn2)c2ccc3ccc(C)nc3c2O)cc(OC)c1O (configuration not stated)	?	?	-6	20%
CCCOC(=O)Nc1nc2ccccc2o1	-3%	-6	-9	-11%
Cc1ccc(S(=O)(=O)/N=c2\sccn2C)cc1	8%	2	3	18µM*
Cc1ccc(S(=O)(=O)NC2=C(N3CCN(c4ccccc4F)CC3)C(=O)c3ccccc3C2=O)cc1	?	-5	-5	-6%
S=C(Nc1ccc(Cl)cc1)c1nc2ccccc2[nH]1	·	-73*	?	-15%
COC(=O)C1CC1C(NC(=O)[C@@H]1CCCN1)c1ccccc1 (some centres not stated)	·	·	·	-3%
COCCNC(=O)C(c1cccs1)N(C(=O)Cn1nnc2ccccc21)c1cccc(C)c1 (configuration not stated)	1%	6	8	-3%
Clc1ccc2nc(CSc3ncn[nH]3)cn2c1	-3%	-8	3	?
Fc1cccc(F)c1/C=N/NC(=S)Nc1cccnc1	6%	-2	-4	-4%
O=c1c(O)c(-c2ccc(O)c(O)c2)oc2cc(O)ccc12	·	?	-74*	·
CCC(C)C(=O)N1c2ccccc2C(=C2SC(C(=O)OC)=C(C(=O)OC)S2)C(=S)C1(C)C (configuration not stated)	7%	-80*	-83*	-10%
CCOC(=O)c1ccc(NC(=O)CSc2nc(N)c(NC(=O)c3ccc(Br)o3)c(=O)[nH]2)cc1	-5%	-79*	?	·
COc1cc(OC)cc(-c2noc(-c3csc([C@@H]4C[C@H](O)[C@@H](CO)O4)n3)n2)c1	·	-5	0	·
CCCN1C(=O)S/C(=C\c2ccc(N3CCOCC3)cc2C)C1=O	5%	·	·	-6%
CCc1ccc(-c2cc(C)no2)cc1S(=O)(=O)N1CCN(c2ccccc2)CC1	8%	-18	-17	·
